Results on eight compounds are retold here after PubChem BioAssay.

One may read the viability as a read-out of living cells in per cent, often relative to untreated cells. In general, inhibition refers to the change of the read-out against control, counted positive when it falls. As a reminder, the remaining activity is the signal under treatment as a percentage of the control signal.

Molecules are shown by their SMILES. “And” between values parts separate entries of the source, which are not always exact repeats. Equal entries are not always repeated. Records with an inconclusive call do not appear. The source made the active and inactive calls. Unless noted, how the calls were made is not given here.

Assay [1] in a line: compounds altering circadian rhythm period length – cell-based, LOPAC library, luminescence reporter (AID 2774).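 Further: values are relative to mean of DMSO wells on each plate.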 As to conditions: circadian reporter cells, at 7 µM, actives lie on both sides.
Assay [2] is described as follows: P. berghei load reduction in hepatocytes – cell-based, HepG2, luciferase luminescence, HepG2 viability, primary screen (AID 624349; in the data active means parasite load remaining mostly below about 12%, no sharp cut-off; inactive means mostly above about 10%;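 further: 100% = mean of DMSO negative control wells on the same plate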). As to conditions: P. berghei liver stage in HepG2, luciferase luminescence, concentration not given here; parasite load remaining: stronger effect = lower value; viability: measured here: HepG2 viability without parasites.
The test system of assay [3] is Hepatitis C virus NS3 helicase. Description: blockers of NS3h binding to ssDNA – biochemical, fluorescence polarization, LOPAC1280 library, primary screen (AID 687035; in the data active means inhibition above about 37%). Conditions: Purified HCV NS3 helicase, Cy5-dT15 ssDNA binding fluorescence polarization; stronger effect = higher value; concentration not given here.
Assay [4] is described as follows: compounds altering Cy5-DNA-NS3h complex signal – biochemical, LOPAC1280, artefact control for HCV NS3 helicase inhibitor project (AID 687037). Conditions: Cy5-DNA-NS3h complex fluorescence interference counterscreen. A general note: Counterscreens check selectivity or assay interference.
Assay [5] relates to Aerobactin synthetase IucA (Klebsiella pneumoniae, hypervirulent). Nature of the assay: biochemical IucA inhibition screen of LOPAC library by absorbance (AID 1346212).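 Further: 100% = no compound wells and 0% = no enzyme wells.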 As to conditions: IucA enzyme assay, absorbance (OD) readout; stronger effect = lower value;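 tested at 8 µM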.
The nature of assay [6]: viability loss with induced miR-34 in A549 – imaging, A549 dox-inducible miR-34, nuclei and caspase counts, primary screen (AID 1347080;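 active means compounds whose cell count with miR-34 switched on is under 0.7 times the count with it off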). Conditions: A549 miR-34 inducible, Hoechst nuclei count, 48 h.
A short description of assay [7]: blockers of cellular phospholipid synthesis – cell-based, LOPAC library, screen 4, primary screen (AID 1347384). As to conditions: animal cells, phospholipid biosynthesis inhibition screen; at 10 µM.
Assay [8] can be described thus: galactose survival enhancers in mitochondrial complex I cybrids – cell-based, galactose medium, ATP luminescence, primary screen (AID 1645843;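 active means z-score of at least 1.8 in each of two replicates, scored against plate mean and spread of sample wells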;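 further: positive z means more ATP and so rescue of galactose-driven cybrid death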). As to conditions: complex I mutant cybrid cells, 72 h, stronger effect = higher value.
Assay [9] in a line: MELAS cybrid and Rieske KO viability enhancers – cell-based, MELAS cybrids, Rieske KO mouse fibroblasts, CellTiter-Glo, primary screen (AID 1508586;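 active means mean z-score across replicates of 1.96 or higher in either the MELAS or the Rieske mutant cell line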;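 further: z relative to plate mean and SD of compound and empty wells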). Conditions: low glucose. A general note: In ATP-based viability assays light output follows the ATP content of the culture.
Assay [10] in a line: viability loss in pontine glioma line – cell-based, SU-DIPG-XIII, MIPE4.0, CellTiter-Glo, qHTS, dose response (AID 1347061; cut-off not given, nearly all actives have AC50 up to about 37 µM;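 further: cells exposed to compound for 48 hours before readout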). As to conditions: CellTiter-Glo ATP luminescence.
A short description of assay [11]: viability loss in pontine glioma line – cell-based, JHH-DIPG-1, MIPE4.0, CellTiter-Glo, qHTS, dose response (AID 1347062; cut-off not given, nearly all actives have AC50 up to about 27 µM). Conditions: JHH-DIPG-1 viability, CellTiter-Glo ATP luminescence.
Assay [12] is described as follows: viability loss in pontine glioma line – cell-based, SU-DIPG-IV, MIPE4.0, CellTiter-Glo, qHTS, dose response (AID 1347063; cut-off not given, nearly all actives have AC50 up to about 30 µM;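 further: compound exposure lasted 48 hours before the viability readout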). As to conditions: CellTiter-Glo ATP luminescence.
Assay [13] in a line: growth inhibition of DIPG cells – cell-based, MIPE4.0 library, CellTiter-Glo luminescence, qHTS (AID 1347066; cut-off not given, nearly all actives have AC50 up to about 30 µM;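 further: cells exposed to compound for 48 hours before readout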). As to conditions: SU-DIPG-VI viability, CellTiter-Glo ATP luminescence.
Where [14] appears, read: measured here: relative caspase fold change +Dox/-Dox.
Where [15] appears, read: measured here: total cells with miR-34 induction, stronger effect = lower value.
The mark [16] stands for this setting: measured here: total cells without miR-34 induction.

Consider `CC12NC(Cc3ccccc31)c1ccccc12` (configuration not stated), for which, in assay [1], the period change was 0.25 h (inactive). Also, the parasite load remaining in assay [2] was 63.2% (inactive). Besides, the viability in assay [2] was determined as 167%. In [3], the inhibition is -3% (inactive). In addition, in [4], the fluorescence ratio (interference) was 0.9 (inactive). The remaining activity in [5] was 120% (inactive). For the same compound, the fold change in [6] (stronger effect = lower value) was 1.01 (inactive) and 0.879 (inactive); in [6] (setting [14]), 1.28 and 2.22. In addition, the cell count is 10300 and 11700 in [6] (setting [15]); 10100 and 13300 in [6] (setting [16]). The call in assay [7] was inactive. Further, the z-score in assay [8] was -0.15 (inactive).

Regarding `NCCc1ccc(S(=O)(=O)F)cc1`, in assay [1], the period change is -0.1 h (inactive). For the same compound, the inhibition in [3] is -2% (inactive). In addition, the fluorescence ratio (interference) in assay [4] is 0.9 (inactive). For the same compound, the remaining activity in [5] was 99.4% (inactive). The fold change was 1.01 (inactive) and 0.94 (inactive) in assay [6] (stronger effect = lower value); 0.956 and 0.406 in assay [6] (setting [14]). In addition, the cell count in assay [6] (setting [15]) was 10400 and 7770; in assay [6] (setting [16]), 10400 and 8270. Also, the compound was called inactive in [7]. In addition, the z-score in assay [9] (MELAS cybrid survival, CellTiter-Glo 48 h, stronger effect = higher value) was -0.305 (inactive); in assay [9] (Rieske KO mouse fibroblast survival, CellTiter-Glo 72 h), -1.62; in [8] it was 0.125 (inactive).

As for `NC(=O)c1ccc(OCC(O)CN2CC=C(c3ccc(F)cc3)CC2)cc1` (configuration not stated), in [1], the period change is 0.145 h (inactive). For the same compound, the inhibition in assay [3] was -1% (inactive). In [4], the fluorescence ratio (interference) was 0.9 (inactive). The remaining activity in assay [5] was 103% (inactive). Besides, the results for the fold change in [6] (stronger effect = lower value) and in [6] (setting [14]) were 1.01 (inactive) and 1.9, respectively. For the same compound, the cell count in assay [6] (setting [15]) is 9620; in assay [6] (setting [16]), 9570. For the same compound, the result in [7] was inactive. Also, the z-score in [8] is -0.85 (inactive).

As for `CCCN1CCC[C@@H](c2cccc(O)c2)C1`, the period change in assay [1] is 0.11 h (inactive). Besides, the inhibition in assay [3] is -3% (inactive). In addition, in assay [4], the fluorescence ratio (interference) was 1 (inactive). Also, the remaining activity in [5] is 106% (inactive). In addition, the fold change was 0.956 (inactive) in assay [6] (stronger effect = lower value) and 0.986 in assay [6] (setting [14]). Besides, the cell count was determined as 9850 in assay [6] (setting [15]) and 10300 in assay [6] (setting [16]). Also, the compound was called inactive in assay [7]. Also, in assay [8], the z-score was 0.185 (inactive).

Turning to `Cc1nc(-c2ccc(-c3ccc(C(=O)N4CCc5cc6c(cc54)C4(CCN(C)CC4)CO6)cc3)c(C)c2)no1`, the period change in [1] was 0.165 h (inactive). Moreover, the remaining activity in [5] was 96.4% (inactive). The compound was classed as inactive in assay [10], in assay [11], in assay [12] and in assay [13].

Consider `NC1CCc2cc(O)c(O)cc2C1` (configuration not stated), for which, in assay [1], the period change was 0.115 h (inactive). The inhibition in assay [3] is -1% (inactive). Besides, the fluorescence ratio (interference) in [4] is 1 (inactive). The remaining activity in [5] is 106% (inactive). Also, the fold change in assay [6] (stronger effect = lower value) was 0.979 (inactive) and 0.806 (inactive); in [6] (setting [14]) it was 1.51 and 1.21. Moreover, the cell count in [6] (setting [15]) was 9700 and 3720; in assay [6] (setting [16]), 9900 and 4610. The compound was classed as inactive in assay [7]. For the same compound, in assay [8], the z-score is -0.895 (inactive).

As for `CCn1cnc2c(Nc3cccc(Cl)c3)nc(N[C@@H]3CCCC[C@@H]3N)nc21`, in assay [1], the period change is 0.275 h (inactive). Moreover, the parasite load remaining in assay [2] is 33.4% (inactive). In [2], the viability came out at 108%. Besides, in [3], the inhibition was -2% (inactive). In addition, the fluorescence ratio (interference) in assay [4] was 0.9 (inactive). Moreover, the remaining activity in [5] was 98.9% (inactive). The fold change in [6] (stronger effect = lower value) was 0.982 (inactive); in [6] (setting [14]) it was 0.968. Besides, the cell count turned out to be 797 in assay [6] (setting [15]) and 812 in assay [6] (setting [16]). Further, the call in assay [7] was inactive. Also, in assay [8], the z-score was -1.48 (inactive).

For `CNCCc1ccc(O)c(O)c1`, in assay [1], the period change was 0 h (inactive). The inhibition in assay [3] was -2% (inactive). Also, the fluorescence ratio (interference) in assay [4] was 1 (inactive). The remaining activity in assay [5] was 115% (inactive). In addition, the fold change in [6] (stronger effect = lower value) was 1.01 (inactive); in [6] (setting [14]), 1.35. Also, the results for the cell count in assay [6] (setting [15]) and in [6] (setting [16]) were 9960 and 9850, respectively. The compound was classed as inactive in assay [7]. For the same compound, the z-score in assay [8] was -0.945 (inactive).
